# According to PubChem BioAssay (NCATS):
# Results filed as inconclusive are left out. Calls of active or inactive are those of the source. Calls follow the shape of the dose curve; as a rule, active = well fitted inhibition curve with a large enough effect; inconclusive = small, poorly fitted or top-dose-only effect; inactive = no such curve, though single readings can be large or run the other way.
# Target: Thioredoxin reductase 1, cytoplasmic (Rattus norvegicus) (UniProt O89049)
# Test: qHTS Assay for Inhibitors of Mammalian Selenoprotein Thioredoxin Reductase 1 (TrxR1) (AID 488773); also: nearly all actives have a fitted effect of over 40% in size;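 as to activity change, negative = inhibition: drop in NADPH fluorescence over an 8 min run after selenite addition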
# Settings: purified TrxR1 enzyme activity; Potency: inhibition; series mostly up to 57.1 µM; activity change, negative = inhibition: at the top concentration
# How it was run: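 Steps: enzyme (90 nM) plus NADPH (400 uM final), 5 min at ~22 deg C; compound added, 15 min; selenite (400 uM final) added; fluorescence followed for 8 min. Concentration-response curves derived from the normalized delta values.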
# % is scaled to controls: 0 for no effect and ±100 for the full control effect; potency is read from the fitted curve at half-maximal effect.
# Chain of Thioredoxin reductase 1, cytoplasmic (Rattus norvegicus) (O89049 whole entry, looked up): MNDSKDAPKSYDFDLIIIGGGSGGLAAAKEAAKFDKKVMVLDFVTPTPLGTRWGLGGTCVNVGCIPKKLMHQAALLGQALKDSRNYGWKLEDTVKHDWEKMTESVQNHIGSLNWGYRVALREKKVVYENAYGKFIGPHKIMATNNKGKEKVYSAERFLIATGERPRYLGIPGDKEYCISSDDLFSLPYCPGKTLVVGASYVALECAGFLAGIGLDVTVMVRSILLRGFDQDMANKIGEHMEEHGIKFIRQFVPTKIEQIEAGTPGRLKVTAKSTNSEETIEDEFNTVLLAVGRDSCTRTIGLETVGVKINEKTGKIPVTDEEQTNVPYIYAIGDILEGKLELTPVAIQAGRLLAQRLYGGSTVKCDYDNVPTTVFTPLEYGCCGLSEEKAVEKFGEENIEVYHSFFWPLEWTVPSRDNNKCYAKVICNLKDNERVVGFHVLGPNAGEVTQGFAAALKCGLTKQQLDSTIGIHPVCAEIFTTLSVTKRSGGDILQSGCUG
Structure (SMILES),"activity change, negative = inhibition",Potency
CCCC[N+]1(C)C2CC(OC(=O)[C@H](CO)c3ccccc3)CC1C1OC12 (stereo partly drawn),-6.53% (inactive),
CC(N)Cc1c[nH]c2ccc(O)cc12 (stereo not drawn),-8.88% (inactive),
COc1ccc2c(c1)[C@@]13CCCC[C@H]1[C@@H](C2)NCC3,1.89% (inactive),
O=c1c2ccccc2[se]n1-c1ccccc1,-1.24% (inactive),
c1ccc2cc(CC3=NCCN3)ccc2c1,1.73% (inactive),
Ic1ccccc1CNC1C2CCN(CC2)C1C(c1ccccc1)c1ccccc1 (stereo not drawn),-13.1% (inactive),
OCc1cnc[nH]1,-6.63% (inactive),
CC(C)NP(=O)(NC(C)C)OP(=O)(NC(C)C)NC(C)C,4.1% (inactive),
C=CCN(C1=NCCN1)c1c(Cl)cccc1Cl,-18.7% (inactive),
C[N+]1(C)CCc2cc3c(cc2[C@H]1[C@@H]1OC(=O)c2c1ccc1c2OCO1)OCO3,-4.29% (inactive),
COc1ccc2c(c1)/C(=C/c1cnc[nH]1)C(=O)N2,-24.2% (inactive),
COc1ccc(CNC(=O)/C=C/c2ccc3[nH]cc(CCN(C)C)c3c2)cc1,-1.38% (inactive),
CO[C@H]1CC=C2CCN3CCC4=C(CC(=O)OC4)[C@]23C1,28.4% (inactive),
CCCCCCCCCCCCCC(=O)O[C@@H]1[C@@H](C)[C@@]2(O)[C@@H](C=C(CO)C[C@@]3(O)C(=O)C(C)=C[C@@H]23)C2C(C)(C)[C@@]21OC(C)=O (stereo partly drawn),19.9% (inactive),
Oc1ccc2c3c1O[C@H]1c4[nH]c5ccccc5c4C[C@@]4(O)C(C2)N(CC2CC2)CCC314 (stereo partly drawn),-5.41% (inactive),
C[N+](C)(C)CC#CCOC(=O)Nc1cccc(Cl)c1,,21.2 µM (active)
Oc1ccc2c3c1O[C@H]1c4oc5ccccc5c4C[C@@]4(O)C(C2)N(CC2CC2)CCC314 (stereo partly drawn),-1.48% (inactive),
CN1CCC(c2c[nH]c3ccc(O)cc23)CC1,2.25% (inactive),
